Data on five compounds can be found in PubChem BioAssay.

The test system of assay [1] is Human papillomavirus type 1a protein E7 (residues 44-93). As to the kind of experiment: HPV1a E7 fragment binders on microarrays, primary screen, biochemical, small-molecule microarray, residues 44-93, 635 nm fluorescence (AID 1108).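 Further: E7 fragment applied at 1 µg/mL in TBST for 1 h at 4 C; score combines spot fluorescence with its signal to noise ratio.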 To be noted: small-molecule microarray binding, fluorescence 635 nm; higher = more signal.
Assay [2] can be described thus: modulators of HCV replicon luciferase signal, primary screen, HCV replication inhibitor project, Huh7 cells, luciferase reporter (AID 1109).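 Further: huh7 hepatoma cells harbouring a luciferase neomycin HCV replicon reporter; luciferase luminescence as measure of HCV replicon replication; test concentration not given here.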 To be noted: 48 h, higher = more signal. A general note: A replicon is a self-replicating genome or part of one, used to study replication in cells.
Assay [3] concerns the target Left-right determination factor 2 (Homo sapiens) (UniProt O00292). The experiment in a line: LEFTY2 binders on small-molecule microarrays, primary screen, biochemical, small-molecule microarray, 635 nm fluorescence scan (AID 1110). To be noted: LEFTY2 binding, higher = more signal.
In assay [4] the target is Calmodulin-1 (Homo sapiens) (UniProt P0DP23). As to the kind of experiment: CALM1 binders on microarrays, EGTA buffer, profiling panel, biochemical, small-molecule microarray, Cy5-labelled CALM1 (AID 1111).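 Further: labelled calmodulin applied in Tris saline Tween buffer holding calcium plus EGTA and DTT.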 The conditions noted are these: Cy5-CALM1 binding fluorescence, higher = more signal.
The target is the same in assay [5]. The experiment in a line: calcium-bound CALM1 binders on microarrays, profiling panel, artefact control for SMM control-protein annotation, biochemical, small-molecule microarray, Cy5-labelled CALM1, plus calcium (AID 1112).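 Further: score merges spot fluorescence with signal to noise from triplicate slides.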 To be noted: Cy5-CALM1 binding fluorescence, higher = more signal.
The nature of assay [6]: small-molecule microarray binders of probe aWnt5a, primary screen, biochemical, biotinylated probe, 635/667 nm fluorescence (AID 1113).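 Further: score merges 667 nm fluorescence intensity with signal-to-noise per printed feature.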 The conditions noted are these: higher = more signal.
A short description of assay [7]: small-molecule microarray binders of probe aShh, primary screen, biochemical, biotinylated probe, 635/667 nm fluorescence (AID 1114).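 Further: probe is biotin-labelled aShh protein from a stem cell growth factor screen; measures binding of labelled protein to compounds printed on the slide; score merges feature fluorescence at 667 nm with signal-to-noise.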 To be noted: higher = more signal.
The nature of assay [8]: small-molecule microarray binders of probe aNog, primary screen, biochemical, biotinylated probe, 635/667 nm fluorescence (AID 1115).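 Further: probe is biotinylated aNog protein used at 0.15 µg/mL for 1 h at 4 C; z-score combines 667 nm fluorescence of each spot with its signal to noise.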 To be noted: higher = more signal.
In assay [9] the target is Torsin-1A-interacting protein 1 (Homo sapiens) (UniProt Q5JTV8). As to the kind of experiment: LAP1 binders from COS7 cell lysate, primary screen, small-molecule microarray, 635/667 nm fluorescence (AID 1116). The conditions noted are these: COS7-hLAP1 lysate binding, 635 nm fluorescence, higher = more signal.
For assay [10], the target named is Alpha-bungarotoxin (Bungarus multicinctus) (UniProt P60615). The experiment in a line: alpha-bungarotoxin binders on microarray, profiling panel, artefact control for SMM control protein annotation, biochemical, small-molecule microarray, Alexa647 label, 635/667 nm fluorescence (AID 1117). The conditions noted are these: alpha-BTX-A647 binding fluorescence, higher = more signal.

A further assay addresses Albumin (Bos taurus) (UniProt P02769). As to the kind of experiment: bovine serum albumin binders on microarray, profiling panel, artefact control for SMM control protein annotation, biochemical, small-molecule microarray, Alexa647 label, 635/667 nm fluorescence (AID 1118).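 Further: score merges 667 nm emission intensity and signal-to-noise per printed compound spot.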 To be noted: BSA-A647 binding, fluorescence 635 nm, higher = more signal.
Assay [11] can be described thus: small-molecule microarray binders of probe aXIP, primary screen, biochemical, NeuroSMM set, 635/667 nm fluorescence (AID 1119).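 Further: probe is the protein aXip251-270 applied at 1 µg/mL to compound-printed slides; binding of probe to printed compounds measured as 667 nm fluorescence plus signal to noise.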 The conditions noted are these: higher = more signal, called active from +8 up or from −8 down.
The nature of assay [12]: small-molecule binders of probe aNOTCH3, primary screen, biochemical, small-molecule microarray, 635/667 nm fluorescence (AID 1120).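 Further: probe is a biotin-tagged antibody raised against NOTCH3 rather than NOTCH3 protein; score merges spot fluorescence near 667 nm with spot signal to noise.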 To be noted: higher = more signal.
A short description of assay [13]: small-molecule binders of probe aNOTCH2, primary screen, biochemical, small-molecule microarray, 635/667 nm fluorescence (AID 1121).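 Further: score merges feature fluorescence read at 667 nm with its signal to noise.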 To be noted: higher = more signal.
The target of assay [14] is Carbonic anhydrase 2 (Homo sapiens) (UniProt P00918). The experiment in a line: CAII small-molecule binders, profiling panel, biochemical, small-molecule microarray, Alexa647-labelled CAII (AID 1122). The conditions noted are these: CAII-A647 binding fluorescence, higher = more signal.
Assay [15] is described as follows: COS7 lysate on small-molecule microarray, probe aHis, 635 nm (AID 1123).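 Further: z-score combines 667nm fluorescence intensity with signal-to-noise per printed compound spot.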 To be noted: COS7 cell lysate, fluorescence, higher = more signal.
Assay [16] is described as follows: compound binding in COS7 lysate, probe aLAP1, primary screen, cell lysate, small-molecule microarray (AID 1124).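 Further: lysate comes from COS7 cells expressing LAP1 and is applied at 0.3 µg/mL; score merges spot fluorescence near 667 nm with signal-to-noise over triplicate slides.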 To be noted: probe aLAP1, fluorescence, higher = more signal.
Another assay deals with Sam68 (KHDRBS1). As to the kind of experiment: Sam68 small-molecule binders, primary screen, biochemical, small-molecule microarray, 635 nm fluorescence (AID 1125).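 Further: score merges 667 nm channel intensity with signal to noise over triplicate slides.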 To be noted: small-molecule microarray binding, higher = more signal.
The test system of assay [17] is Chordin-like protein 2 (CHRDL2). As to the kind of experiment: CHRDL2 small-molecule binders, primary screen, biochemical, small-molecule microarray, 635 nm fluorescence (AID 1126).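 Further: printed compound slides probed with Chrdl2 protein at 4 µg/mL for 1 h at 4 C; score merges 667 nm emission intensity with signal to noise over three replicate slides.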 To be noted: small-molecule microarray binding, fluorescence 635 nm; higher = more signal.
In assay [18] the target is Concanavalin-A (Canavalia ensiformis) (UniProt P02866). The experiment in a line: ConA small-molecule binders, primary screen, artefact control for SMM control protein annotation, biochemical, small-molecule microarray, Alexa647 label, 635 nm (AID 1127).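 Further: z combines 667 nm emission intensity with signal-to-noise across three replicate slides.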 To be noted: ConA-A647 binding fluorescence, higher = more signal.

Molecules are shown by their SMILES. Active and inactive are the calls of the source.

Concanavalin-A (Canavalia ensiformis), sequence (P02866 whole entry, looked up): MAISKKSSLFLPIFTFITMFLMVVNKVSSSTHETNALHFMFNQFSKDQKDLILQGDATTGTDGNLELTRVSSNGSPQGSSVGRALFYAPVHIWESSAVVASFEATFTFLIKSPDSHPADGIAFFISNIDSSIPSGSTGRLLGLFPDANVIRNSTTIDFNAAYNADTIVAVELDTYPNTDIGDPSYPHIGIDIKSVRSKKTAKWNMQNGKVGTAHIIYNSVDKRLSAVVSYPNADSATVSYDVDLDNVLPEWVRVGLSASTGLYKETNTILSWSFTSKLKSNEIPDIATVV
Torsin-1A-interacting protein 1 (Homo sapiens), sequence (Q5JTV8 whole entry, looked up): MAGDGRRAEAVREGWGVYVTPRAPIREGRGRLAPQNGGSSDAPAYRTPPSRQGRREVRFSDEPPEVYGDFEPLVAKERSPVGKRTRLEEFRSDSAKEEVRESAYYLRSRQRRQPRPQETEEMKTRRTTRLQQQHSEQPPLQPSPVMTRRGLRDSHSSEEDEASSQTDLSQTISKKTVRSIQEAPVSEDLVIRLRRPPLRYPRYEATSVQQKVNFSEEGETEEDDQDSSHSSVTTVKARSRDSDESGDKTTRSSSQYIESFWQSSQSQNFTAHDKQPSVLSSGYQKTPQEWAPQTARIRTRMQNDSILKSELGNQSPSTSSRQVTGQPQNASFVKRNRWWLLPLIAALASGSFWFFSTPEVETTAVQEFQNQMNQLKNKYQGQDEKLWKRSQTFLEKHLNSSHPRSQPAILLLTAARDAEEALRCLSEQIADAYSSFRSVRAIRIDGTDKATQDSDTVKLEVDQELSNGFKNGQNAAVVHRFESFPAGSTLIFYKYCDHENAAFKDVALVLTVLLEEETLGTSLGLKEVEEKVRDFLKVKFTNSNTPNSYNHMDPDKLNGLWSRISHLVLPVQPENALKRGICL
Left-right determination factor 2 (Homo sapiens), sequence (O00292 whole entry, looked up): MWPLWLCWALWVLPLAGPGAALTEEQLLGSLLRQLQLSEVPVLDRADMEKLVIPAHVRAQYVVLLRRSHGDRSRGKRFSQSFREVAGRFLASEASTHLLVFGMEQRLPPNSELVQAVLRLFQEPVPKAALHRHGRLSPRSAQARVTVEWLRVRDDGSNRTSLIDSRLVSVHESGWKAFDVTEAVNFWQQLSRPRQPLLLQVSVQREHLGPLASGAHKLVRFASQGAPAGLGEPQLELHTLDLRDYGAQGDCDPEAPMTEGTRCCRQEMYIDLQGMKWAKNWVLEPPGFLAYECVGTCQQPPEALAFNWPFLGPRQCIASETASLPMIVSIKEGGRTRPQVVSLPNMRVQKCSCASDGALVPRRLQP
Albumin (Bos taurus), sequence (P02769 whole entry, looked up): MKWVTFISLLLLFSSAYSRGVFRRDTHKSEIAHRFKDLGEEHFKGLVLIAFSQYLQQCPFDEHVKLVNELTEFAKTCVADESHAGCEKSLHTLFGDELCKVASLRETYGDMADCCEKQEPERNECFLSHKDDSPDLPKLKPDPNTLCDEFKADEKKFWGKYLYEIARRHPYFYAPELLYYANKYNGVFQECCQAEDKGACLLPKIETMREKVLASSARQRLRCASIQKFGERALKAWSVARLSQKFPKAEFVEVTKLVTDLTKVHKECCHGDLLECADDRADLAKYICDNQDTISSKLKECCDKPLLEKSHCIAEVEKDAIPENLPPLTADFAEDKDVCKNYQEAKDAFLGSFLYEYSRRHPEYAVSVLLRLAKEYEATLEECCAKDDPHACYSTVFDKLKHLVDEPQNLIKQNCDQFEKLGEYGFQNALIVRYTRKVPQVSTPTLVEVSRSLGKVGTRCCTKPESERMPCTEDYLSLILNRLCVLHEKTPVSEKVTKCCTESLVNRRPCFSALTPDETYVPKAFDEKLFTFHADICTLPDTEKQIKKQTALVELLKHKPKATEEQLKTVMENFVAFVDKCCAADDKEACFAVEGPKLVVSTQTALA
Alpha-bungarotoxin (Bungarus multicinctus), sequence (P60615 whole entry, looked up): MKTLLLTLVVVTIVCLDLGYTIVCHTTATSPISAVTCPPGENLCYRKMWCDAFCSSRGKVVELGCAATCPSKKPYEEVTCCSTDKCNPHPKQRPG

Take `NC(=O)[C@@H]1[C@H]2C(=O)O[C@H](c3ccccc3)[C@H](c3ccccc3)N2[C@H](c2ccccc2OCCO)[C@@]12C(=O)Nc1ccc(C#CCCO)cc12`: the composite z-score was 0.42 in assay [1]; -0.388 in assay [3]; 0.613 in [4]; 0.154 in [5]; -0.226 in assay [6]; -0.221 in [7]. Besides, the composite z-score in assay [8] is -0.139; in assay [9], 0.0571; in assay [10], 1.18; in the assay with Albumin (Bos taurus), 0.59; in assay [12], -0.218; in [13] it was -0.147. Further, the composite z-score in assay [14] is 0.71; in assay [15] it was 0.663; in assay [16] it was 0.148; in the assay on Sam68 (KHDRBS1), 0.13; in assay [17], -0.68; in assay [18], 1.18. The z-score in assay [2] is -1.02. In addition, the composite Z-score in [11] is -0.309 (inactive).
For the compound `C[C@]12C(=O)N(CCCO)[C@@H]3C(=O)N(c4ccc(Cl)cc4)CC=CC31O[C@@H]1/C=C\CCCOC(=O)C12` (stereo not given in full), the composite z-score in [1] is -0.202; in [3], -1.31; in assay [4], -0.887; in assay [5], -0.203; in [6], -0.202; in assay [7], -0.0904. Moreover, the composite z-score in assay [8] was 0.309; in [9], 2.33; in assay [10], -0.777; with Albumin (Bos taurus) it was 0.309; in assay [12], -0.305; in assay [13], -0.118. In addition, the composite z-score in assay [14] is 0.883; in assay [15], 1.46; in assay [16], 0.492; in the assay with Sam68 (KHDRBS1), 0.518; in assay [17] it was -1.38; in [18], -0.743. This compound yielded a z-score in assay [2] of -0.513. In addition, the composite Z-score in assay [11] was 0.264 (inactive).
Consider `COc1ccc(C#Cc2ccc3c(c2)[C@]2(C(=O)N3)[C@H](c3ccc(OCCO)cc3)N3[C@H](c4ccccc4)[C@H](c4ccccc4)OC(=O)[C@H]3[C@@H]2C(=O)N2CCN(c3ncccn3)CC2)cc1`, for which the composite z-score in assay [1] is 1.25; in assay [3] it was 0.201; in [4], 1.91; in assay [5], 0.722; in assay [6] it was -0.252; in assay [7] it was -0.262. Moreover, the composite z-score in assay [8] was -0.474; in [9] it was 0.45; in assay [10], 0.235; in the assay with Albumin (Bos taurus), 0.716; in [12], -0.156; in assay [13] it was -0.157. The composite z-score is 0.39 in assay [14]; 0.873 in [15]; 0.324 in assay [16]; 0.514 in the assay on Sam68 (KHDRBS1); -0.233 in assay [17]; 1.04 in assay [18]. In addition, in assay [2], the z-score was -1.18. The composite Z-score in assay [11] is -0.912 (inactive).
On to `C=CC[C@]1(C(=O)NCC(O)CO)N=C(c2ccc(OCCCO)cc2)O[C@H]1c1ccccc1N=[N+]=[N-]` (stereo not given in full), for which the composite z-score in assay [1] is 1.14; in [3], -0.571; in assay [4], 1.64; in assay [5], 0.479; in [6], 0.106; in assay [7], 1.09. The composite z-score in assay [8] is 1.68; in assay [9], 2.75; in assay [10], -0.0575; with Albumin (Bos taurus) it was 0.933; in assay [12], 0.0876; in assay [13] it was 0.132. Besides, the composite z-score is 0.766 in [14]; 2.78 in assay [15]; 1.41 in [16]; 0.645 in the assay on Sam68 (KHDRBS1); -0.451 in [17]; -0.0308 in assay [18]. This compound also registered a z-score in assay [2] of -0.0862. Further, the composite Z-score in assay [11] was 0.171 (inactive).
For `NC(=O)NCC#Cc1ccc2c(c1)[C@]1(C(=O)N2)[C@H](c2ccc(OCCO)cc2)N2[C@H](c3ccccc3)[C@H](c3ccccc3)OC(=O)[C@H]2[C@@H]1C(=O)N1CCN(c2ncccn2)CC1`, the composite z-score in assay [1] was 0.833; in [3], 0.259; in assay [4], 0.362; in [5] it was 0.492; in assay [6], -0.0977; in assay [7], 0.156. Also, the composite z-score was 0.042 in assay [8]; 0.655 in assay [9]; 1.21 in assay [10]; -0.17 with Albumin (Bos taurus); 0.108 in [12]; 0.0101 in assay [13]. The composite z-score in [14] came to 0.257; in assay [15], 0.815; in assay [16], 0.332; in the assay on Sam68 (KHDRBS1), 0.776; in assay [17], 0.903; in [18], 0.698. In [2], this compound gave a z-score of -0.488. Moreover, the composite Z-score in assay [11] was -0.991 (inactive).
